Screening results (PubChem BioAssay)
This excerpt belongs to a sample that is enriched for hits.
ERK EGF inh: blocks ERK signaling stimulated by EGF; HEK293-V1b, EGF-stimulated phospho-ERK AlphaScreen; hit rate 0.41% among 130,000; Potency, µM (titrated, usually from 11.5 µM), for inactives: top-dose activity change, negative = inhibition, usual class: inhibitors; active = well fitted inhibition curve with a large enough effect;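 also: plate controls were stimulated vehicle wells for no effect and unstimulated vehicle basal for full effect; nearly all actives have a fitted effect of over 55% in size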
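Homogeneous cell-based phospho-ERK assay: HEK293/V1b cells in 1% FBS, compound 30 min then EGF 5 min, AlphaScreen luminescence. Activity normalized between DMSO and 25 nM EGF controls; AC50 from Hill modelling.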
The depositor's hits bear a star; [ ] = another dose, or the depositor's remark. Potency is read from the fitted curve at half-maximal effect.

SMILES | ERK EGF inh
COC(=O)[C@@]1(Cc2ccc(F)cc2)[C@H]2c3cc(C(=O)N4CCCC4)n(CCc4c[nH]c5cc(F)ccc45)c3C[C@H]2CN1C(=O)c1ccccc1 | 13%
CCCCCCCCCCCCCCC[C@H](O)[C@@H](N)CO | 7%
Cc1ccc(CNC(=O)c2nn(C)c(C)c2[N+](=O)[O-])cc1 | 8%
CCn1ccnc1CN1CCc2c([nH]c3ccccc23)C1C(C)(C)C (stereo not given) | 32µM*
O=C(Nc1cccc(Cl)c1)c1cc(N=Nc2ccc([N+](=O)[O-])cc2Cl)ccc1O | 14µM*
CCOc1cc(/C=C/c2cc(C(=O)O)c3ccccc3n2)ccc1OC | 4%
O=C(c1cccc(F)c1)N1CCC2(CC1)CN(c1ccccc1)C2 | -6%
C=CCC(O)(C#Cc1ccccc1)c1ccccc1 (stereo not given) | -7%
COc1cc(OC)c(C(=O)NCC2CCCO2)cc1OC (stereo not given) | 4%
CC(=O)c1ccccc1OCC(O)CN1CCN(CCN2C(=O)c3cccc4cccc(c34)C2=O)CC1 (stereo not given) | 25µM*
CC1CCC(C(C)C)C(OC(=O)C2=C3c4ccccc4S(=O)(=O)N3CC2)C1 (stereo not given) | 3%
CCOC(=O)CNC(=O)O[C@H]1C(=O)c2ccc(OC)cc2O[C@@H]1c1ccc2c(c1)OCO2 | -11%
C[C@@H]1OC(OC2CC[C@@]3(C)C(CC[C@@]4(C)C3CC=C3C5CC(C)(C)CC[C@]5(C(=O)OC5OCC(O)[C@@H](O)[C@@H]5OC5O[C@@H](C)[C@H](O[C@H]6OC(CO)C(O)C(O)C6O)C(O)C5O)C(O)C[C@@]34C)C2(C)C)C(O)C(O)[C@H]1OC1OCC(O)C(O)[C@H]1O (stereo not given in full) | 14µM*
COc1ccc(C2CC(c3ccc(Br)cc3)=NN2C(=O)CSC2=NCCS2)cc1 (stereo not given) | -3%
Cc1sc2ncnc(N/N=C/c3ccccc3O)c2c1C | 4%
Cc1nc(NCc2ccccc2)c2nc(-c3ccccc3)n(CCCN3CCCCC3C)c2n1 (stereo not given) | -10%
Nc1cc(C(=O)O)c(N)c2c1C(=O)c1ccccc1C2=O | 28µM*
COc1ccc(/C=N/Nc2nc(-c3cccc(S(=O)(=O)N4CCCC4)c3)cs2)cc1OC | -3%
O=c1c(-c2ccccc2)nc2cnc(N3CCNCC3)nc2n1Cc1cccs1 | 24%
CCCC/C=C/C(NC(=O)c1cccs1)c1ccccc1 (stereo not given) | 3%
CCOC(=O)/C(C)=N/NC(C)=O | -8%
O=C1ON=C(c2ccccc2)/C1=C/c1ccco1 | 3%
COC(=O)C1CC1C(NC(=O)[C@@H]1CCCN1)c1ccccc1 (stereo not given in full) | -12%
Nc1c[n+](N2CCOCC2)no1 | -14%
O=C(c1ccncc1)N1CCC2(CCCN(c3ccncc3)C2)CC1 | -4%
SMILES | ERK EGF inh
Cc1ccc(-c2nnc(N3CCN(C(=O)COc4cccc(C)c4)CC3)c3ccccc23)cc1 | 40µM*
C=C[C@@H]1CN2CC[C@@H]1C[C@@H]2[C@@H](O)c1ccnc2ccc(OC)cc12 | -15%
CC1=NN(c2ccccc2)C(=O)/C1=C/c1cccs1 | 5%
COc1ccc2c(c1)OC1(O)COc3cc(OC)c(OC)cc3C1=C2 (stereo not given) | 24%
O=[N+]([O-])c1cnc(Sc2ccncn2)s1 | 14µM*
COc1ccccc1N1CCN(C(=O)/C=C/c2cccc([N+](=O)[O-])c2)CC1 | -9%[57.5 µM]
c1cc2c(cc1C1CCCCC1)c1c3n2CCN[C@H]3CCC1 | 8%
CCOC(=O)c1[nH]cnc1N=Nc1c(O)ccc2ccccc12 | -16%
O=C(O)c1ccc(NS(=O)(=O)c2ccsc2C(=O)O)c(O)c1 | -6%
CCOC(=O)C1=C2c3cc(OC)c(OC)cc3CC(C)(C)N2C(=O)C1=O | -6%
CCCN1C(=O)/C(=C/c2ccc(N3CCOCC3)cc2)NC1=S | -4%
CN(Cc1ccco1)c1ccnc(-c2ccoc2)n1 | 6%
CCCC(CCC)=NNc1ccc(S(=O)(=O)Nc2ccccc2OC)cc1[N+](=O)[O-] | 14µM*
CC(C)[C@@H]1NC(=O)c2cc([N+](=O)[O-])cc(I)c2OCC[C@@H](C(N)=O)NC(=O)[C@H](CCC(=O)O)NC1=O | -5%
Cc1cc(C)c(S(=O)(=O)OC[C@H]2C=CC[C@@H](CCC[C@H]3O[C@H](C(=O)OC(C)C)CC[C@@H]3C)O2)c(C)c1 | -5%
O=C1C(NS(=O)(=O)c2ccccc2)=C(N2CCN(c3ccc(F)cc3)CC2)C(=O)c2ccccc21 | 25µM*
CCNC(=S)Nc1cccc(S(=O)(=O)Nc2ccccc2OC)c1 | 2%[57.5 µM]
CCCCCN=c1ccn(Cc2ccccc2)c2ccccc12 | -11%
COC1=C(Nc2ccc(C)cc2)C(=O)c2ccccc2C1=O | 11µM*
COc1cc(/C=N/Nc2cc(C)nc(NS(=O)(=O)c3ccc(C)cc3)n2)ccc1O | -2%
COc1ccc(-c2cc(C(F)F)n3ncc(C(=O)Nc4c(C)n(C)n(-c5ccccc5)c4=O)c3n2)cc1 | 6%
C=CS(=O)(=O)c1ccc(Oc2ccc(S(=O)(=O)C=C)cc2)cc1 | 13µM*
O=C(Oc1ccccc1)C1O[C@@H]1c1ccccc1 (stereo not given in full) | -5%
COc1cccc([C@@H]2Oc3ccc(OC)cc3C[C@H]2OC(=O)N[C@H]2CCCc3ccccc32)c1 | -8%
COC(=O)[C@@]1(Cc2ccc(OC)cc2)[C@H]2c3cc(C(=O)N(C)C)n(Cc4ccc(C(F)(F)F)nc4)c3C[C@H]2CN1C(=O)c1ccccc1 | 0%
CCCn1c(-c2ccc(F)cc2)nc2c(NCC3CCN(C)CC3)nc(C)nc21 | -4%
CCCn1c(=O)[nH]c2nc(-c3ccc(S(=O)(=O)O)cc3)[nH]c2c1=O | 2%
